Source: PubChem BioAssay (National Center for Advancing Translational Sciences (NCATS))
An excerpt weighted towards active compounds, which were near 7.1% of everything screened.
MARV entry inh: qHTS for Inhibitors of binding or entry into cells for Marburg Virus. Potency, µM (series often up to 49.2 µM), inactives show at the top dose activity change, negative = inhibition, most hits filed as inhibitors. 18,000 tested, 6.5% active. Marburg virus pseudotype entry/binding inhibition, cell-based
Lassa entry: qHTS for Inhibitors of binding or entry into cells for Lassa Virus | 18,000 tested, 4.1% active | AID 720533, 2013 | Potency, µM (highest dose often 49.2 µM), for the others: at the top dose activity change, negative = inhibition, actives largely listed as inhibitors | Lassa virus pseudotyped entry inhibition, cell-based qHTS
* hit, by the source's call; ? = inconclusive; [ ] = remark or other dose. Calls come from the whole dose curve; tested in HEK293 cells. % is set by controls: 0 for no effect and ±100 for the full control effect; potency is the fitted concentration of half-maximal effect.

SMILES	MARV entry inh	Lassa entry
C=CCN1C(=O)[C@@]2(CC(C)=C[C@@H](COc3ccccc3)O2)c2ccccc21	2%[8.59 µM]	7%[8.59 µM]
O=C(OC1Cc2c(O)cc(O)cc2OC1c1cc(O)c(O)c(O)c1-c1c(C2Oc3cc(O)cc(O)c3CC2OC(=O)c2cc(O)c(O)c(O)c2)cc(O)c(O)c1O)c1cc(O)c(O)c(O)c1 (stereo not given)	11µM*	-2%
Cc1nc2ccc(C(=O)NCC3CCC4(CCN(Cc5cccnc5)CC4)O3)cc2nc1C (stereo not given)	?	-14%
c1ccc2c(c1)CCCc1cc(NCCN3CCOCC3)nnc1-2	5%[17.8 µM]	24%[17.8 µM]
c1ccc(C2NCCc3c2[nH]c2ccccc32)cc1 (stereo not given)	23%[8.59 µM]	14%[8.59 µM]
CNCC[C@H](Oc1cccc2ccccc12)c1cccs1	7.9µM*	22µM*
COC(=O)CC1C2(C)CC34OC5(C)O[C@@]6(C7/C(=C(/O)C(C)C)C(=O)OC(c8ccoc8)[C@]7(C)C(OC(C)=O)C(OC(C)=O)[C@]6(O5)[C@@]13C)C(OC(C)=O)[C@]4(O)C2OC(=O)C(C)C (stereo not given in full)	?	-2%
CC(=O)N[C@H]1C(O[C@@H]2O[C@H](C[C@@H](O)[C@H]3O[C@@H](N4CCC(=O)NC4=O)[C@H](O)[C@@H]3O)[C@H](O)[C@H](O)[C@H]2NC(=O)/C=C/CCCCCCCCCCC(C)C)OC(CO)[C@@H](O)[C@@H]1O (stereo not given in full)	4.5µM*	?
Clc1ccc2nc(-c3ccccc3)[nH]c2c1	17%	8%
Nc1c(S(=O)(=O)O)cc(Nc2cccc3ccccc23)c2c1C(=O)c1ccccc1C2=O	5%	-15%
